Reference: publication PMC12136788
Where a chain is given by its changes, count along the chain named. Whole data set: some 5,800 sequences, median “enrichment r” near 0.54, cut for the highest 2% near 16. Shown is part of a subset that was picked to be rich in the highest values.

B1: chr11:46542767:46542868:-|CDS|ENSG00000110497|msi1|total|mutant (ssRNA)
RNA: GGGAGUUCUACAGUCCGACGAUCAACACGCUCCGCAACCUCAGUCUGGGUCCUACCCGCCGCUCUUUGGGAGGGCCUCUGUCCCGCCACCCUUCCCGGUAUCACCGAGAAACCGCUCCUGGGUUGACAGGAUCUGAGUGGACCCAACAGAGGAUUGAGCAUCA
B2: chrX:21994482:21994713:+|3pUTR|ENSG00000102172|msi1|total|mutant (ssRNA)
RNA: GGGAGUUCUACAGUCCGACGAUCCAGCUGAAGGAUGGUCCGACAGCACAGCGAAGACUGCUAAAUGCACUGACCCCCCCCAUCCGAAUGUGAUUUUUGUUCCUUUUUAUUUCUCUGUGGGCUUUUGUUUUUGUUUUUGUUUUGCAACAGAGGAUUGAGCAUCA
B3: chr19:41261474:41261596:+|3pUTR|ENSG00000167601|msi1|total|mutant (ssRNA)
RNA: GGGAGUUCUACAGUCCGACGAUCUCUAAAGGUCCACAGGUCCCGACUAUCCGGUGCAAUUUCAAGGUUCUAACCCUAUACUGCCGUAUUCUUUGGGGUGCCCCUCUCCUUCUCCGCUAUCAUUGCUUCCUCCUCCCCAACUGUCAACAGAGGAUUGAGCAUCA
B4: ENSG00000198589:be:win_4151|CDS|ENSG00000198589|bound_else_gene|NA|bound_elsewhere_windowed (ssRNA)
RNA: GGGAGUUCUACAGUCCGACGAUCCGGCUACACAUGAACUGGAAAAUAUUGAACCUACUCAAGGCCUUUCAAUAGAAGCCUCUGUGACAUUUUUGCAGAGGCUAAUUAGCCUUGUGGAUGUGCUUAUAUUUGCAAGUUCUCUUGCAACAGAGGAUUGAGCAUCA
B5: ENSG00000198589:be:win_9651|3pUTR|ENSG00000198589|bound_else_gene|NA|bound_elsewhere_windowed (ssRNA)
RNA: GGGAGUUCUACAGUCCGACGAUCCUUCAAGUGGUCCCUCUUUUUUUCCUACACACUCAGCUCUUCUCUAAAAGCAAGGAUUUGGAAUGAACAAUUCAGUUUGACAGAAAAAGCUGAAUAAAAUGGCAUCUGUAAUUGAAUUGUCAACAGAGGAUUGAGCAUCA
B6: chr13:20822168:20822271:-|CDS|ENSG00000132953|unk|total|mutant (ssRNA)
RNA: GGGAGUUCUACAGUCCGACGAUCUCGAAAAAUCAGAGAAGAUUCAGAUAUGGCACAAGAUUCUCUGCAGUGCCUUGCCCAGUCCGCUUCUCUUCAUGGACCCAUCUUCCCAGAUGAAGGAUCACAAGUUGAUUAUCCCGCACACAACAGAGGAUUGAGCAUCA
B7: ENSG00000136451:be:win_3251|3pUTR|ENSG00000136451|bound_else_gene|NA|bound_elsewhere_windowed (ssRNA)
RNA: GGGAGUUCUACAGUCCGACGAUCCUUAGUGUAAAAUAAUUUUAUAAAUGAUCUUUUGUACUUUAGGACAUUAAAUUGUACAACUUUUGUAUAUAUAAAAGCUUAGGAACUUUCUGUUUAGCAGGAAGGCAACACAUUCCUACACAACAGAGGAUUGAGCAUCA
B8: chr1:232398519:232398625:-|3pUTR|ENSG00000116991|unk|total|mutant (ssRNA)
RNA: GGGAGUUCUACAGUCCGACGAUCACAGCCGUUUUAUUUCCACAGCCACAUUACCACCGCAAUAAGAAAGGAGGCACCGUACACCGUUGGAAAAGCUUUGUGGGGGGAUUAAAAAAAAAAAAAAGCACUGUUGUGUUUAACACUCAACAGAGGAUUGAGCAUCA
B9: chr4:65323451:65323552:-|3pUTR|ENSG00000145242|msi1|FALSE|unique (ssRNA)
RNA: GGGAGUUCUACAGUCCGACGAUCAUCAAGAAAAAGUACAAUACAGGGUGUAUAUUUAUUUUUUGUGUUAUAAAGUUUACUUUUAGUUGCUCUUCUAGAGAUUAUUAGGUAAUAAAUGUGUAUAUACUGUAUAAUUUGCAAUAUCAACAGAGGAUUGAGCAUCA
B10: chr19:34469546:34469571:+|3pUTR|ENSG00000126261|msi1_unk|total|mutant (ssRNA)
RNA: GGGAGUUCUACAGUCCGACGAUCGUUGCCUUUUUAAUGUAAAUACCCGCCGGUAUCAUUAACCGUUUCAAAAUAUUGUGGUUCCGUAAAGUUGAUACCUGGUUAUAAAUAUUAUGCCUUUAUUUUUGGCCCGAAGAAGAAUUACAACAGAGGAUUGAGCAUCA
B11: chr18:68676332:68676434:-|3pUTR|ENSG00000166479|msi1_unk|FALSE|overlapping (ssRNA)
RNA: GGGAGUUCUACAGUCCGACGAUCAUCAAGAUUAUGAGGUUAAAAAUAAUGUGGUUUUAUAUAGCAUAGUGGUUUUAUUUUGUUAGUUAUUUUUAAAGGAGAAGAAAUGUUACUUUUUAACUUUAUACUCAGUUGCAUUAUCAUCAACAGAGGAUUGAGCAUCA
B12: ENSG00000136451:be:win_3201|3pUTR|ENSG00000136451|bound_else_gene|NA|bound_elsewhere_windowed (ssRNA)
RNA: GGGAGUUCUACAGUCCGACGAUCAACAGUUCUAGGGGGUUGAACUACAUAGUAAAAAAAUAAAAUAAAUAGUACUUAGUGUAAAAUAAUUUUAUAAAUGAUCUUUUGUACUUUAGGACAUUAAAUUGUACAACUUUUGUAUAUCAACAGAGGAUUGAGCAUCA
B13: chr1:232398519:232398625:-|3pUTR|ENSG00000116991|unk|FALSE|unique (ssRNA)
RNA: B8 RNA with C28U, C29A, C56U, C57A, C76U, C77A, C83U, C84A
B14: chr19:34469546:34469571:+|3pUTR|ENSG00000126261|msi1_unk|FALSE|overlapping (ssRNA)
RNA: B10 RNA with C49U, C50A, C62U, C63A, C83U, C84A, C130U, C131A
B15: ENSG00000198589:be:win_801|CDS|ENSG00000198589|bound_else_gene|NA|bound_elsewhere_windowed (ssRNA)
RNA: GGGAGUUCUACAGUCCGACGAUCUCAUUUUGUUGGAGGCUGUUUGAUUGUAACAUCAAUAAAGUCAAAAGGAAAAGGCUUUCAACACUGUGUGAAAUUUGAUUUCAAGCCACAAAAGUGGUAUAUGGUUACCAUAGUACACAUCAACAGAGGAUUGAGCAUCA
B16: chr20:1375301:1375603:-|CDS|ENSG00000088832|control|control|control (ssRNA)
RNA: GGGAGUUCUACAGUCCGACGAUCGGUAUGCUCUCUCAUUUGUUUUGUUUUGCUUUCUAGUAUUUACCUUUUAUAUUUUUUUAUAGGUGGCAUAUUUAUACGGUUCAAAAAUAAAAAAAGUGAAAAGUCUCACCCUCAUGCCAUCAACAGAGGAUUGAGCAUCA
B17: ENSG00000136451:be:win_3151|3pUTR|ENSG00000136451|bound_else_gene|NA|bound_elsewhere_windowed (ssRNA)
RNA: GGGAGUUCUACAGUCCGACGAUCUGAGACAGACUUCCUACAUCAGGGACAGGUAUCUGUGUGUCAUUAUACAAAACAGUUCUAGGGGGUUGAACUACAUAGUAAAAAAAUAAAAUAAAUAGUACUUAGUGUAAAAUAAUUUUACAACAGAGGAUUGAGCAUCA
B18: chr18:68676332:68676434:-|3pUTR|ENSG00000166479|msi1_unk|total|mutant (ssRNA)
RNA: B11 RNA with U61C, A62C, U66C, A67C, U83C, A84C
B19: chr16:46660370:46660459:-|3pUTR|ENSG00000069329|msi1_unk|total|mutant (ssRNA)
RNA: GGGAGUUCUACAGUCCGACGAUCAAAAGGAAACCGCUCACCAUACUCCUUUCCAUGUACAUCCAGUGAGGGUUUUAUUACGCCCGGUUUCCCUUCCACCGAUUGUGCCUUUCAGAAAUGCUGAGGCCGGUUUCCCAUUUCUUACAACAGAGGAUUGAGCAUCA
B20: chr8:48920054:48920155:-|CDS|ENSG00000019549|unk|FALSE|unique (ssRNA)
RNA: GGGAGUUCUACAGUCCGACGAUCACCUAUUCAACUUUUUCUGGGCUGGCCAAACAUAAGCAGCUGCACUGCGAUGCCCAGUCUAGAAAAUCUUUCAGCUGUAAAUACUGUGACAAGGAAUAUGUGAGCCUGGGCGCCCUGAAGCAACAGAGGAUUGAGCAUCA
B21: ENSG00000136451:be:win_351|CDS|ENSG00000136451|bound_else_gene|NA|bound_elsewhere_windowed (ssRNA)
RNA: GGGAGUUCUACAGUCCGACGAUCUACCAUCGCUGGGGACAGCAGCCGAACUUCGUUGGUCUCGACCAUUGCAGGCAUCUUGUCAACAGUCACUACAUCUUCCUCGGGCACCAACCCCAGUAGCAGUGCCAGCACCACAGCUAUCAACAGAGGAUUGAGCAUCA
B22: chr8:103427116:103427218:+|CDS|ENSG00000164934|unk|total|mutant (ssRNA)
RNA: GGGAGUUCUACAGUCCGACGAUCGUAUACUGGGAUUGAUCAUCACUGGAAAGAAGCUGUUUUUGCCACAUGUGGACAGCAAGCCGACAUUUGGGAUGAACAAAGAACUAAUCCUAUAUGUUCAAUGACCUGGGGAUUUGACAGCAACAGAGGAUUGAGCAUCA

biological target: MSI1 full-length (mouse, UniProt Q61474 1-362); assay: nsRBNS (natural sequence RNA bind-n-seq); RBNS binding buffer (assumed for nsRBNS): 25 mM Tris pH 7.5, 150 mM KCl, 3 mM MgCl2, 0.01% Triton X-100, 500 ug/ml BSA, 20 U/ml SUPERase-In, 4 C; UNK is unkempt and MSI1 is Musashi-1; names of the RNAs are library labels; protein concentration not given here; high values mean tight binding
Sequence (Q61474 whole entry): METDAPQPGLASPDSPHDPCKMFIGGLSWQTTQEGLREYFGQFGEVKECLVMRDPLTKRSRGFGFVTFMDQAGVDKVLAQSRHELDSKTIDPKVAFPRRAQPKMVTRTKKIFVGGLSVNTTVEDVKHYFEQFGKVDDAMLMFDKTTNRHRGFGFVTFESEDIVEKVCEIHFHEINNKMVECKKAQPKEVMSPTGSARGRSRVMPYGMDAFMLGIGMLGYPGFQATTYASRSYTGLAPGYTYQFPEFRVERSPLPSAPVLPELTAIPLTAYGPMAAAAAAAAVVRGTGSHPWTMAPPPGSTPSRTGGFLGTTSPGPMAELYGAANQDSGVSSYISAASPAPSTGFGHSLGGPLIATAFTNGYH

Binder	binding signal
B1	0.529 enrichment R
B2	0.697 enrichment R
B3	0.848 enrichment R
B4	0.181 enrichment R
B5	0.318 enrichment R
B6	0.303 enrichment R
B7	10.7 enrichment R
B8	0.46 enrichment R
B9	11.9 enrichment R
B10	1.89 enrichment R
B11	69.1 enrichment R
B12	23.1 enrichment R
B13	18.4 enrichment R
B14	35.8 enrichment R
B15	0.264 enrichment R
B16	2.12 enrichment R
B17	15.5 enrichment R
B18	0.295 enrichment R
B19	0.39 enrichment R
B20	0.478 enrichment R
B21	0.413 enrichment R
B22	0.362 enrichment R
